Targets with a hit are over-represented here; the source holds about 8,800 in all. About 0.5% of all pairs of compound and target were hits.
Assays:
Assay in all cases: log2 fold change, soluble protein after heating vs DMSO (PISA); higher = thermal stabilisation; K562 lysate, 10 uM; active = over 0.2 and 3.5 SD of the protein, either way, in both replicates (recomputed)
lapatinib = compound: CS(=O)(=O)CCNCc1ccc(-c2ccc3ncnc(Nc4ccc(OCc5cccc(F)c5)c(Cl)c4)c3c2)o1 [lapatinib]
In short: (§1)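 Dounce homogenisation of K562 pellets in PBS pH 7.4 with 1 mM MgCl2 produced a crude extract, used at 1 mg/mL protein. Exposure to 10 μM compound lasted 30 min, and aliquots were then heated for 3 min across 48°C-58°C, pooled and brought to 0.5% NP-40 at 4°C. The supernatant after 21,000xg for 90 min was quantified by TMTpro 16plex LC-MS/MS with channel sums equalised. Duplicate values are given as log-two fold change in thermal stability relative to solvent controls.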

pictilisib = compound: CS(=O)(=O)N1CCN(Cc2cc3nc(-c4cccc5[nH]ncc45)nc(N4CCOCC4)c3s2)CC1 [pictilisib]
In short: as §1

crizotinib = compound: C[C@@H](Oc1cc(-c2cnn(C3CCNCC3)c2)cnc1N)c1c(Cl)ccc(F)c1Cl [crizotinib]
In short: as §1

[1] = compound: C[C@H](C1=CC=C(C=C1)C(=O)NC2=C3C=CNC3=NC=C2)N
In short: as §1

duvelisib = compound: C[C@H](Nc1ncnc2nc[nH]c12)c1cc2cccc(Cl)c2c(=O)n1-c1ccccc1 [duvelisib]
In short: as §1

gandotinib = compound: Cc1cc(Nc2cc(CN3CCOCC3)c3nc(C)c(Cc4ccc(Cl)cc4F)n3n2)n[nH]1 [gandotinib]
In short: as §1

tozasertib = compound: Cc1cc(Nc2cc(N3CCN(C)CC3)nc(Sc3ccc(NC(=O)C4CC4)cc3)n2)n[nH]1 [tozasertib]
In short: as §1

doramapimod = compound: Cc1ccc(-n2nc(C(C)(C)C)cc2NC(=O)Nc2ccc(OCCN3CCOCC3)c3ccccc23)cc1 [doramapimod]
In short: as §1

bafetinib = compound: Cc1ccc(NC(=O)c2ccc(CN3CC[C@H](N(C)C)C3)c(C(F)(F)F)c2)cc1Nc1nccc(-c2cncnc2)n1 [bafetinib]
In short: as §1

[2] = compound: Cc1cccc(CC(=O)N2CCc3c2ccc(-c2cn(C)c4ncnc(N)c24)c3F)n1
In short: as §1

nilotinib = compound: Cc1cn(-c2cc(NC(=O)c3ccc(C)c(Nc4nccc(-c5cccnc5)n4)c3)cc(C(F)(F)F)c2)cn1 [nilotinib]
In short: as §1

[3] = compound: Cc1nc(Nc2n[nH]c3c2CN(C(=O)N[C@H](CN(C)C)c2ccccc2)C3(C)C)c2sccc2n1
In short: as §1

dasatinib = compound: Cc1nc(Nc2ncc(C(=O)Nc3c(C)cccc3Cl)s2)cc(N2CCN(CCO)CC2)n1 [dasatinib]
In short: as §1

[4] = compound: Cc1ncc(-c2ccnc(Nc3ccc(S(C)(=O)=O)cc3)n2)n1C(C)C
In short: as §1

[5] = compound: Cn1cc(-c2ccc3c(c2)CCN3C(=O)Cc2cccc(C(F)(F)F)c2)c2c(N)ncnc21
In short: as §1

quisinostat = compound: Cn1cc(CNCC2CCN(c3ncc(C(=O)NO)cn3)CC2)c2ccccc21 [quisinostat]
In short: as §1

tipifarnib = compound: Cn1cncc1[C@@](N)(c1ccc(Cl)cc1)c1ccc2c(c1)c(-c1cccc(Cl)c1)cc(=O)n2C [tipifarnib]
In short: as §1

[6] = compound: NC(=O)Nc1cc(-c2cccc(F)c2)sc1C(=O)N[C@H]1CCCNC1
In short: as §1

[7] = compound: NC(=O)c1cnc(N[C@@H]2CCCC[C@@H]2N)nc1Nc1cccc(-n2nccn2)c1
In short: as §1

[8] = compound: NC1(c2ccc(-c3nc4ccn5c(=O)[nH]nc5c4cc3-c3ccccc3)cc2)CCC1
In short: as §1

Measured: log2 fold change

VPS33A (UniProt Q96AX1)
inactive: lapatinib 0 | pictilisib -0.005 | crizotinib -0.025 | [1] -0.03 | duvelisib 0.039 | gandotinib -0.043 | tozasertib 0.01 | doramapimod 0 | bafetinib 0.014 | [2] 0.036 | nilotinib -0.007 | [3] -0.004 | dasatinib -0.007 | [4] -0.027 | [5] 0.045 | quisinostat -0.018 | tipifarnib -0.006 | [6] 0.041 | [7] 0.021 | [8] -0.034

WDR91 (UniProt A4D1P6)
Sequence of UniProt A4D1P6 (A4D1P6 whole entry, looked up): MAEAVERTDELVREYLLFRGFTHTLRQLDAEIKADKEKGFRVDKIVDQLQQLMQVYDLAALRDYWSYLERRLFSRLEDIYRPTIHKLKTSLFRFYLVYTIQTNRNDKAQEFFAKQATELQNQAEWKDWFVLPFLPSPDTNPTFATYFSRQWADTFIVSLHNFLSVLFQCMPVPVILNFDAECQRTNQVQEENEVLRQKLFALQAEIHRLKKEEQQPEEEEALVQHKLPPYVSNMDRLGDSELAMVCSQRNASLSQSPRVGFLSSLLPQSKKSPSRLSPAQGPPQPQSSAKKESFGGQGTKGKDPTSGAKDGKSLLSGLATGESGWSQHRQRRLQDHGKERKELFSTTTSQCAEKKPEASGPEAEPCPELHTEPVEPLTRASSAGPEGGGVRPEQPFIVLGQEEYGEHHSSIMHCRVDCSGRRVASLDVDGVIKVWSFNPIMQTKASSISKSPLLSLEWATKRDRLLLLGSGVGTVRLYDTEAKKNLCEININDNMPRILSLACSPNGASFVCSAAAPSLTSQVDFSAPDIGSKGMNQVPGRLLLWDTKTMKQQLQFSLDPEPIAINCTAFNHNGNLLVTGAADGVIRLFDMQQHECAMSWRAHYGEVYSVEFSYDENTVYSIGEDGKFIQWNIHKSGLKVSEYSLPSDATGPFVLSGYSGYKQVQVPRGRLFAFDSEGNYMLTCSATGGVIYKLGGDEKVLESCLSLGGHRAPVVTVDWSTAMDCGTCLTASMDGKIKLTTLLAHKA
inactive: lapatinib -0.003 | pictilisib -0.012 | crizotinib -0.009 | [1] -0.001 | duvelisib 0.002 | gandotinib 0.048 | tozasertib 0 | doramapimod 0.038 | bafetinib -0.05 | [2] 0.052 | nilotinib -0.051 | [3] -0.025 | dasatinib -0.039 | [4] -0.01 | [5] 0.056 | quisinostat 0.005 | tipifarnib 0.014 | [6] -0.009 | [7] -0.004 | [8] 0.011

ZNF451 (UniProt Q9Y4E5)
Sequence of UniProt Q9Y4E5 (Q9Y4E5 whole entry, looked up): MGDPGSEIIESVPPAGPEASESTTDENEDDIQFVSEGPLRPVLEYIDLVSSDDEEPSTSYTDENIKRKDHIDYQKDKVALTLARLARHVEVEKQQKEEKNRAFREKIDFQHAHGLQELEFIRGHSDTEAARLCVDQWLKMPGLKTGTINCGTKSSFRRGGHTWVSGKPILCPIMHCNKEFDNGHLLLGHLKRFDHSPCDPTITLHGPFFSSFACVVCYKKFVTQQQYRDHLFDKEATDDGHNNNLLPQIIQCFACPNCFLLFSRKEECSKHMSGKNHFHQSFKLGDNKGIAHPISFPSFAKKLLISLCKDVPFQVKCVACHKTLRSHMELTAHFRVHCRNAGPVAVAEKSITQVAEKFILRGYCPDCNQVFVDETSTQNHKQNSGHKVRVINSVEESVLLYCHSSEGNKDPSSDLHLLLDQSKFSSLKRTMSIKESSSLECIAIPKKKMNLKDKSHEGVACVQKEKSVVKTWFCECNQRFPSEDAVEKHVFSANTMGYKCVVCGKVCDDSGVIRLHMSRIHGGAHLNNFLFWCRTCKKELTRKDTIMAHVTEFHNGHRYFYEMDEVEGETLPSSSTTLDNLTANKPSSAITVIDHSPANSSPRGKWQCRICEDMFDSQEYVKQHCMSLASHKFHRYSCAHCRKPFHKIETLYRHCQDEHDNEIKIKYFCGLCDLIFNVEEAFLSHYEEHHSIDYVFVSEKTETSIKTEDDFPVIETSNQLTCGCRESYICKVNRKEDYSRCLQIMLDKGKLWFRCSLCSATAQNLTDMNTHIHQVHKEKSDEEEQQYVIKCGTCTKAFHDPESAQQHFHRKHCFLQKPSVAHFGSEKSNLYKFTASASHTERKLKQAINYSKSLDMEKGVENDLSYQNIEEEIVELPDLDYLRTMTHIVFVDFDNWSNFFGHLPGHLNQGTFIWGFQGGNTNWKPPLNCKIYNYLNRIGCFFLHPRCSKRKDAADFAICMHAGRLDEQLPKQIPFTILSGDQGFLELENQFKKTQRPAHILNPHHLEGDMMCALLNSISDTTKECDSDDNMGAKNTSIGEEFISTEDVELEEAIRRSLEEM
inactive: lapatinib -0.044 | pictilisib -0.054 | crizotinib -0.042 | [1] -0.053 | duvelisib 0.007 | gandotinib -0.069 | tozasertib -0.045 | doramapimod 0.052 | bafetinib -0.074 | [2] 0.003 | nilotinib 0.016 | [3] 0.013 | dasatinib -0.028 | [4] -0.033 | [5] 0.02 | quisinostat -0.044 | tipifarnib -0.049 | [6] 0.022 | [7] 0.044 | [8] -0.038

VAMP2 (UniProt P63027)
Sequence of UniProt P63027 (P63027 whole entry, looked up): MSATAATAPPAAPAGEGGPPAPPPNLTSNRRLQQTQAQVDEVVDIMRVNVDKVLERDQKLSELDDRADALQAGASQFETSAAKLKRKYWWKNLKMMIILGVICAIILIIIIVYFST
inactive: lapatinib 0.045 | pictilisib -0.05 | crizotinib 0.105 | [1] 0.062 | duvelisib 0.051 | gandotinib -0.057 | tozasertib 0.074 | doramapimod -0.083 | bafetinib -0.002 | [2] -0.147 | nilotinib -0.034 | [3] 0.034 | dasatinib 0.002 | [4] 0.066 | [5] -0.009 | quisinostat 0.262 | tipifarnib 0.041 | [6] -0.027 | [7] 0.019 | [8] 0.067

USP16 (UniProt Q9Y5T5)
Sequence of UniProt Q9Y5T5 (Q9Y5T5 whole entry, looked up): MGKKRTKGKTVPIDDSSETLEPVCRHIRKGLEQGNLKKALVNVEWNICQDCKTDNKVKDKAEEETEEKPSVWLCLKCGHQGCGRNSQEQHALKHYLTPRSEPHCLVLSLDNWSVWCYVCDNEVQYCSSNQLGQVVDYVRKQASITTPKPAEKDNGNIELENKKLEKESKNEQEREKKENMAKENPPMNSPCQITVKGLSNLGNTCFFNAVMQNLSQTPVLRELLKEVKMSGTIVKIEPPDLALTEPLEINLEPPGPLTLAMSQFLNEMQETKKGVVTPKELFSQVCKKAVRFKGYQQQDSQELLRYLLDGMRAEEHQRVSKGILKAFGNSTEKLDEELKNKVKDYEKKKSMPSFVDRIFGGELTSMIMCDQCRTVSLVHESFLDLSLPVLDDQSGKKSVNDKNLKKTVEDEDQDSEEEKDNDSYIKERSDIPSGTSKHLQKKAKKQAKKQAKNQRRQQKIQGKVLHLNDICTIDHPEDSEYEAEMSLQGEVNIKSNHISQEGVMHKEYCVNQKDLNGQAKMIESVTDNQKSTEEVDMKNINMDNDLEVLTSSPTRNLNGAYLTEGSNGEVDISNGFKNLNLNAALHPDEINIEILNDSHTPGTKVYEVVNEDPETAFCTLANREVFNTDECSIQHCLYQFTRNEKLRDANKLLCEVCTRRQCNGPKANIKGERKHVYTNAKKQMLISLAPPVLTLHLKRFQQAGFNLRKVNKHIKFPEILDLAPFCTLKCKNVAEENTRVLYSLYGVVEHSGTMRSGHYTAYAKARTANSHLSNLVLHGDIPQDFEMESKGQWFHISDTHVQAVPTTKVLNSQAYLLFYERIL
inactive: lapatinib 0.003 | pictilisib -0.049 | crizotinib -0.018 | [1] 0.003 | duvelisib 0.049 | gandotinib -0.039 | tozasertib 0.006 | doramapimod -0.017 | bafetinib -0.037 | [2] 0.035 | nilotinib 0.016 | [3] 0.005 | dasatinib 0.053 | [4] 0.014 | [5] 0.041 | quisinostat -0.014 | tipifarnib 0.016 | [6] 0.011 | [7] 0.023 | [8] 0.012

WDR77 (UniProt Q9BQA1)
Sequence of UniProt Q9BQA1 (Q9BQA1 whole entry, looked up): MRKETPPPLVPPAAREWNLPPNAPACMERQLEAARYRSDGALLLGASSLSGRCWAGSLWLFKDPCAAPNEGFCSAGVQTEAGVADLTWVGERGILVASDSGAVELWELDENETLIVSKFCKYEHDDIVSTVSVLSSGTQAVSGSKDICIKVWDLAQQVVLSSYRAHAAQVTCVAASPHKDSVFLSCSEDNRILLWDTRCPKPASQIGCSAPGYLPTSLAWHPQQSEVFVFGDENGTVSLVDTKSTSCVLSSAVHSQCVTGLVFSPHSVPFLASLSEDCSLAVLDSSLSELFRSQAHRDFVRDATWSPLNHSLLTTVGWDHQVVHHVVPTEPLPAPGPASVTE
inactive: lapatinib 0.012 | pictilisib 0.016 | crizotinib -0.027 | [1] 0.014 | duvelisib 0.119 | gandotinib -0.037 | tozasertib -0.005 | doramapimod 0.008 | bafetinib -0.024 | [2] -0.047 | nilotinib 0.056 | [3] 0.028 | dasatinib 0.093 | [4] 0 | [5] -0.013 | quisinostat 0.014 | tipifarnib 0.048 | [6] 0.006 | [7] -0.008 | [8] 0.039

XPOT (UniProt O43592)
Sequence of UniProt O43592 (O43592 whole entry, looked up): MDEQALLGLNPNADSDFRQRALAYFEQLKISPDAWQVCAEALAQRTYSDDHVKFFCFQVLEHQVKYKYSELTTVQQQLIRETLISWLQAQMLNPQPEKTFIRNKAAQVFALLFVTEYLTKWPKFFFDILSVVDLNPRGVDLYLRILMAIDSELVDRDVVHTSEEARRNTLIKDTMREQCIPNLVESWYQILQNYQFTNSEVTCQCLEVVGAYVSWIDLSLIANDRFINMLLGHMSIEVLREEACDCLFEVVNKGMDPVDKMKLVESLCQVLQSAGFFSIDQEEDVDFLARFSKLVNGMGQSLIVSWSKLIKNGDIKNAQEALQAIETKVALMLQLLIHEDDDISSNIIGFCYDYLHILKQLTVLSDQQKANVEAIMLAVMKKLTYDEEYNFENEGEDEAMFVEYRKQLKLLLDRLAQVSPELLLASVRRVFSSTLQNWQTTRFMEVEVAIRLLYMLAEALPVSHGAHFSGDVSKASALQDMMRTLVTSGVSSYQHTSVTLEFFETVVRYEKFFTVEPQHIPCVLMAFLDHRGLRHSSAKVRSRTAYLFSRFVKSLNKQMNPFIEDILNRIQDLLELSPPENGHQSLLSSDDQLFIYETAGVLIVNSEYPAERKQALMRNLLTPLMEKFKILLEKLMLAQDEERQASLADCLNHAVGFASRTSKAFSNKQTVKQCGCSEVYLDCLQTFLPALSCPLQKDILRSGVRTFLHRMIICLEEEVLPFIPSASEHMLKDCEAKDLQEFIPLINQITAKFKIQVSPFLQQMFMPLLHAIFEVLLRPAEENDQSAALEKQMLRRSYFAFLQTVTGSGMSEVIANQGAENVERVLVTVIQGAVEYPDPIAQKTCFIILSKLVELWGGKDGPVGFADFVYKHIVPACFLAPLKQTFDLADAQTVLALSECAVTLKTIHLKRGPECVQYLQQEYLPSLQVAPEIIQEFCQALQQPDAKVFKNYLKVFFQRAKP
inactive: lapatinib -0.033 | pictilisib 0.013 | crizotinib -0.051 | [1] -0.044 | duvelisib 0.022 | gandotinib -0.086 | tozasertib -0.007 | doramapimod 0 | bafetinib -0.04 | [2] 0.057 | nilotinib -0.011 | [3] -0.017 | dasatinib -0.064 | [4] 0 | [5] -0.004 | quisinostat -0.056 | tipifarnib 0.005 | [6] 0.037 | [7] 0.003 | [8] -0.001

ZNHIT6 (UniProt Q9NWK9)
Sequence of UniProt Q9NWK9 (Q9NWK9 whole entry, looked up): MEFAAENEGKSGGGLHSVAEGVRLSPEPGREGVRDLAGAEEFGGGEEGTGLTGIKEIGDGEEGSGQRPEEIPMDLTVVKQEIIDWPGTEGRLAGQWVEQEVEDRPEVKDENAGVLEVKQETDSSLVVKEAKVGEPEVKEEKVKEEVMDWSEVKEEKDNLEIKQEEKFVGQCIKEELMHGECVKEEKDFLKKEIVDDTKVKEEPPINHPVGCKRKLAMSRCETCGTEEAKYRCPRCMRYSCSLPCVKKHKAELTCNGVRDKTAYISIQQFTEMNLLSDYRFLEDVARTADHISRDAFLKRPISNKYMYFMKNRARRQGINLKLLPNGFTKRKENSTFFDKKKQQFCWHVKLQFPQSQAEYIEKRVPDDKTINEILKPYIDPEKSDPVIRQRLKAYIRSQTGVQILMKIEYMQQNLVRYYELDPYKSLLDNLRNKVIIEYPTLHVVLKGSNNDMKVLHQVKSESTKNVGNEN
inactive: lapatinib 0.042 | pictilisib 0.006 | crizotinib -0.006 | [1] 0.061 | duvelisib -0.002 | gandotinib 0.008 | tozasertib -0.029 | doramapimod -0.024 | bafetinib -0.026 | [2] -0.004 | nilotinib -0.023 | [3] 0 | dasatinib -0.037 | [4] -0.005 | [5] 0.004 | quisinostat -0.04 | tipifarnib 0.014 | [6] 0.087 | [7] 0.028 | [8] -0.022
